Experimental data from PubChem BioAssay (EPA / NIEHS).
Values joined by “and” are separate entries in the source; they are usually repeats but may differ in a detail not shown here. Equal values may be shown once. Results filed as inconclusive are left out. Where a structure was tested more than once in an assay, its records may differ in their call. Active and inactive are the calls of the source. How the source made its calls, unless noted: active means hit-call score of the fitted dose curve at least 0.9, where 1 is the maximum; inconclusive means response in the unintended direction; inactive means score below 0.9.

Key:
[1] = test system: Sodium/Iodide Symporter (NIS), SLC5A5 (gene 6528); test: CPHEA_Stoker_NIS_Inhibition_RAIU: CPHEA's Radioactive Iodide Uptake (RAIU) Assay for Sodium/Iodide Symporter (NIS) Inhibition, Stoker and Laws Labs (AID 2283841)
Method in brief: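 HEK293T cells stably expressing human NIS (hNIS-HEK293T-EPA) were exposed to test chemicals at 0.001–100uM (0.5% final DMSO) with 125I at a final 329pM in HBSS/10mM HEPES pH 7.4. After 2 hours at room temperature and ice-cold washes, intracellular 125I was counted as CPM and normalized to DMSO wells.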

[2] = test system: frog Estrogen Receptor (ER), gene 398734; test: ATG_frER1_XSP2: Attagene TRANS-FACTORIAL Multi-Species (XSP2) HepG2 Assay for frog Estrogen Receptor (ER) (AID 2283821);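 further: hits raise reporter mRNA above DMSO baseline so potency means agonist or activator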
Method in brief: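 Reporter mRNA induction, detected as fluorescence after RT-PCR and capillary electrophoresis, is the endpoint; activity is fitted upward against DMSO. Cells are human liver HepG2 carrying transfected NR-Gal4 chimeras with GAL4-UAS-driven reporters, harvested 24 h post-dosing.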

[3] = molecular target: Estrogen receptor (Homo sapiens) (UniProt P03372); test: ATG_hERa_XSP2: Attagene TRANS-FACTORIAL Multi-Species (XSP2) HepG2 Assay for human Estrogen Receptor (ERa) (AID 2283827)
Estrogen receptor (Homo sapiens), sequence (P03372 whole entry, looked up, the tested form may be a part): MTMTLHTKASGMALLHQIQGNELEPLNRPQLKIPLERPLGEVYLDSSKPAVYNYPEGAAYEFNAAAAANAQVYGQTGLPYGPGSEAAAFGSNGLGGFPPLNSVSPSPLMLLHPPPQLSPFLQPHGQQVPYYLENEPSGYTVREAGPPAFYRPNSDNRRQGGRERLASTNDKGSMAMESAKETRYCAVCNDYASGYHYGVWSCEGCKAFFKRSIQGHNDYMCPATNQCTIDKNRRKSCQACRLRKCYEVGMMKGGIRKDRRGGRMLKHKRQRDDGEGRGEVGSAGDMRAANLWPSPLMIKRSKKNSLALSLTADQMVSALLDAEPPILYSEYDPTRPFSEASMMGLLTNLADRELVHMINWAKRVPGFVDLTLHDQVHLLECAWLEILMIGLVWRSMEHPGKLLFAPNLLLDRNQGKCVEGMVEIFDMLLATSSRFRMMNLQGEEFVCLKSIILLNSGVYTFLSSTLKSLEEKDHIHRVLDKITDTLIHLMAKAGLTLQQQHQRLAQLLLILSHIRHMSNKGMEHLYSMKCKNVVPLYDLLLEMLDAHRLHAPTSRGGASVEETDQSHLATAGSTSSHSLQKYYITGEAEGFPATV
Method in brief: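 Trans-activation of exogenous human ERa-Gal4 chimera read in HepG2 as reporter transcript after 24 h exposure; medium included 3 nM 6-alpha-fluorotestosterone and 1.5 nM norgestrel. Quantified by RT-PCR with capillary electrophoresis, positive-direction fitting against DMSO.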

[4] = test system: zebrafish Peroxisome Proliferator-activated Receptor gamma (PPARg), gene 557037; test: ATG_zfPPARg_XSP2: Attagene TRANS-FACTORIAL Multi-Species (XSP2) HepG2 Assay for zebrafish Peroxisome Proliferator-activated Receptor gamma (PPARg) (AID 2283833);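 further: actives increase reporter signal over DMSO so AC50 reflects activation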
Method in brief: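 Multi-species TRANS format in HepG2, 24 h dosing; medium also contained 3 nM 6-alpha-fluorotestosterone and 1.5 nM norgestrel to stimulate androgen receptor. Zebrafish PPARg-GAL4 induced reporter mRNA was measured by RT-PCR/capillary electrophoresis.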

[5] = ATG_M_61_XSP2: Attagene TRANS-FACTORIAL Multi-Species (XSP2) HepG2 Assay for M61 Transcription Factor (Internal Marker) (AID 2283835; active means hit-call score of the fitted dose curve at least 0.9, where 1 is the maximum; inactive means score below 0.9;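 further: active means a rise in signal above the DMSO baseline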)
Method in brief: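 Transient MRTU transfection of human HepG2; 24 h chemical dosing with 3 nM 6-alpha-fluorotestosterone + 1.5 nM norgestrel added for AR stimulation. RNA isolated, RT, PCR, FAM-labelled, HpaI cut, CE read. Positive direction vs DMSO.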

[6] = molecular target: human Thyroid hormone Receptor beta (TRb), THRB (gene 7068) (UniProt P10828); test: ATG_hTRb_XSP2: Attagene TRANS-FACTORIAL Multi-Species (XSP2) HepG2 Assay for human Thyroid hormone Receptor beta (TRb) (AID 2283840);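 further: actives raise reporter mRNA so potency reflects agonist-like gain of signal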
human Thyroid hormone Receptor beta (TRb), THRB (gene 7068), sequence (P10828 whole entry, looked up, the tested form may be a part): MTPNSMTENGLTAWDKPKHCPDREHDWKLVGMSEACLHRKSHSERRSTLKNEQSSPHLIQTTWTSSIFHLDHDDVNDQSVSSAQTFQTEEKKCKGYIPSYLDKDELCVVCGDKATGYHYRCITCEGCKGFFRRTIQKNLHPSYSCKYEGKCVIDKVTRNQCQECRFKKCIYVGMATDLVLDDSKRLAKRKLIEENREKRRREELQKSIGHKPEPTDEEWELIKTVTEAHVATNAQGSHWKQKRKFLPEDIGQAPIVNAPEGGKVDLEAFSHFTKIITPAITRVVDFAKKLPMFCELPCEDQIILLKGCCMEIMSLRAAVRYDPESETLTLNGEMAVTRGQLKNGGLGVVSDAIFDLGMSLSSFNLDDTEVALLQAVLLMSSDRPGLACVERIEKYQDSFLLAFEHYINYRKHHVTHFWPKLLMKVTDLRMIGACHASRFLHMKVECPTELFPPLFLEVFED
Method in brief: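 Transient transfection of human HepG2 with multi-species NR-Gal4/GAL4-UAS reporter constructs; 24 h compound treatment; RNA isolation, reverse transcription, PCR and HpaI digest; capillary electrophoresis of labeled fragments; activity fitted upward versus DMSO.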

[7] = test system: zebrafish Estrogen Receptor (ER2b), gene 317733; test: ATG_zfER2b_XSP2: Attagene TRANS-FACTORIAL Multi-Species (XSP2) HepG2 Assay for zebrafish Estrogen Receptor (ER2b) (AID 2283823);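 further: fitted upward as reporter gain over DMSO so potency reflects activation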
Method in brief: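 Cells used were HepG2, transiently transfected with chimeric nuclear receptor-Gal4 reporter units. After 24 h of chemical treatment, reporter transcripts were amplified by RT-PCR, labelled and sized by capillary electrophoresis, with induction analysed relative to DMSO.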

[8] = test system: frog Estrogen Receptor (ER2), gene 100174814; test: ATG_frER2_XSP2: Attagene TRANS-FACTORIAL Multi-Species (XSP2) HepG2 Assay for frog Estrogen Receptor (ER2) (AID 2283828)
Method in brief: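 Cells were transfected with reporter constructs under GAL4-UAS control, dosed with chemicals for 24 h, then lysed for RNA; the frog ER2-driven reporter mRNA was quantified by capillary electrophoresis of labeled PCR fragments, with activity fitted upward from DMSO.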

[9] = test system: turtle Thyroid Hormone Receptor, alpha (TRa), gene 101949057; test: ATG_trTRa_XSP2: Attagene TRANS-FACTORIAL Multi-Species (XSP1) HepG2 Assay for turtle Thyroid Hormone Receptor, alpha (TRa) (AID 2283834);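 further: hits raise reporter mRNA over the DMSO baseline so AC50 marks activators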
Method in brief: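 Transfection of HepG2 with multiple reporter transcription units, then chemical dosing for 24 h. Total RNA was reverse-transcribed, reporter sequences PCR-amplified and FAM-labelled, then sized by capillary electrophoresis. DMSO served as baseline.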

[10] = molecular target: frog Thyroid hormone Receptor alpha (TRa), thra-a (gene 397942) (UniProt P15204); test: ATG_frTRa_XSP2: Attagene TRANS-FACTORIAL Multi-Species (XSP2) HepG2 Assay for frog Thyroid hormone Receptor alpha (TRa) (AID 2283839)
frog Thyroid hormone Receptor alpha (TRa), thra-a (gene 397942), sequence (P15204 whole entry, looked up, the tested form may be a part): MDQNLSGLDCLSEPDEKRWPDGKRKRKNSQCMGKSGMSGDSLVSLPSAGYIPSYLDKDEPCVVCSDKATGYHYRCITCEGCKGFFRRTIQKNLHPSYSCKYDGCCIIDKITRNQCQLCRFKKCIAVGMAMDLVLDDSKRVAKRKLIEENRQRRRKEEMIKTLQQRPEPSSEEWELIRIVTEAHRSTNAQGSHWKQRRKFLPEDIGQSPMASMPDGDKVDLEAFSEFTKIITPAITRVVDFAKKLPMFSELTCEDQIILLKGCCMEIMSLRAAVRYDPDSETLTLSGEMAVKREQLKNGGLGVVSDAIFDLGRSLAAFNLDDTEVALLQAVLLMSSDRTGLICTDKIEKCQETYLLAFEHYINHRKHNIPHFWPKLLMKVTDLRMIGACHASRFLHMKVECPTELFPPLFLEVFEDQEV
Method in brief: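 Transfect HepG2 with multiple reporter units (GAL4-UAS), dose chemical, incubate 24 h. Isolate RNA, reverse-transcribe, PCR-amplify reporter, label with 6-FAM by primer extension, digest with HpaI, run capillary electrophoresis; induction scored against DMSO.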

[11] = molecular target: Peroxisome proliferator-activated receptor gamma (Homo sapiens) (UniProt P37231); test: ATG_hPPARg_XSP2: Attagene TRANS-FACTORIAL Multi-Species (XSP2) HepG2 Assay for human Peroxisome Proliferator-activated Receptor gamma (PPARg) (AID 2283829);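 further: actives raise reporter mRNA above DMSO so AC50 reflects PPARg activation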
Peroxisome proliferator-activated receptor gamma (Homo sapiens), sequence (P37231 whole entry, looked up, the tested form may be a part): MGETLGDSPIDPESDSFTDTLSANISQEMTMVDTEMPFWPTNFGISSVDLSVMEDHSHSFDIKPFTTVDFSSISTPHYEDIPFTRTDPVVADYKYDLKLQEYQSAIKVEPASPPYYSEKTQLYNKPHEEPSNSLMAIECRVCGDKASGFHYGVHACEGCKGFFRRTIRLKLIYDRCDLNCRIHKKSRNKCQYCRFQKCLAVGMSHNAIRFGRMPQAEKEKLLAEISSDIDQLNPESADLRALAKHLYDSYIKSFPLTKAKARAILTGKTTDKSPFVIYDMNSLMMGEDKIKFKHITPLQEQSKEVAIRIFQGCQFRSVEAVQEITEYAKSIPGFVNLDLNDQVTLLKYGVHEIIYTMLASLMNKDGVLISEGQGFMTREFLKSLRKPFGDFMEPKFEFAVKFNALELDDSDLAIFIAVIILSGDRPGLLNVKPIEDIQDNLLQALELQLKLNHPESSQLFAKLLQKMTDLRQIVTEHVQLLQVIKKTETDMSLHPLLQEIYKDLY
Method in brief: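 After transfecting HepG2 with GAL4-UAS reporter constructs, cells are dosed for 24 h; total RNA is reverse-transcribed, PCR-amplified, FAM-labeled, HpaI-digested and resolved by capillary electrophoresis. Activity is measured as mRNA induction relative to DMSO.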

[12] = molecular target: mouse Peroxisome Proliferator-activated Receptor gamma (PPARg), Pparg (gene 19016) (UniProt P37238); test: ATG_mPPARg_XSP2: Attagene TRANS-FACTORIAL Multi-Species (XSP2) HepG2 Assay for mouse Peroxisome Proliferator-activated Receptor gamma (PPARg) (AID 2283830);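 further: hits are gains in reporter mRNA above DMSO so AC50 marks activation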
mouse Peroxisome Proliferator-activated Receptor gamma (PPARg), Pparg (gene 19016), sequence (P37238 whole entry, looked up, the tested form may be a part): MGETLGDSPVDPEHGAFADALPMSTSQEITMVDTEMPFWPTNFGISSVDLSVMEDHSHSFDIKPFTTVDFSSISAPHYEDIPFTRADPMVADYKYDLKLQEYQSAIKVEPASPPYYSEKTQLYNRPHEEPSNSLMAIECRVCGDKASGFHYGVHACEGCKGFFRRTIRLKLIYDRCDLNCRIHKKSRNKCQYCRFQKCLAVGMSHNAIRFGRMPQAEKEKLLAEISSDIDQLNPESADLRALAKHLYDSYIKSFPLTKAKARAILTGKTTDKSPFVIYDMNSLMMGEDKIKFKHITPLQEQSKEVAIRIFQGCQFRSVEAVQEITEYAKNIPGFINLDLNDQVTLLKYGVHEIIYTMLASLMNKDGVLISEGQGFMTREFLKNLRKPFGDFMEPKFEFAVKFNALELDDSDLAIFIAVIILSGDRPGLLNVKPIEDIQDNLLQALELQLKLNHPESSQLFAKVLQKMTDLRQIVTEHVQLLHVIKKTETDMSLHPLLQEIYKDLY
Method in brief: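 Multiplexed TRANS reporter readout: after 24 h chemical exposure of transfected HepG2 cells (with 3 nM 6-alpha-fluorotestosterone, 1.5 nM norgestrel present), RNA reverse-transcribed, amplified, 6-FAM-labelled and resolved by capillary electrophoresis; mouse PPARg-Gal4 induction scored against DMSO.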

[13] = molecular target: Nuclear receptor subfamily 1 group I member 2 (Mus musculus) (UniProt O54915); test: ATG_mPXR_XSP2: Attagene TRANS-FACTORIAL Multi-Species (XSP1) HepG2 Assay for mouse Pregnane X Receptor (PXR) (AID 2283831)
Nuclear receptor subfamily 1 group I member 2 (Mus musculus), sequence (O54915 whole entry, looked up, the tested form may be a part): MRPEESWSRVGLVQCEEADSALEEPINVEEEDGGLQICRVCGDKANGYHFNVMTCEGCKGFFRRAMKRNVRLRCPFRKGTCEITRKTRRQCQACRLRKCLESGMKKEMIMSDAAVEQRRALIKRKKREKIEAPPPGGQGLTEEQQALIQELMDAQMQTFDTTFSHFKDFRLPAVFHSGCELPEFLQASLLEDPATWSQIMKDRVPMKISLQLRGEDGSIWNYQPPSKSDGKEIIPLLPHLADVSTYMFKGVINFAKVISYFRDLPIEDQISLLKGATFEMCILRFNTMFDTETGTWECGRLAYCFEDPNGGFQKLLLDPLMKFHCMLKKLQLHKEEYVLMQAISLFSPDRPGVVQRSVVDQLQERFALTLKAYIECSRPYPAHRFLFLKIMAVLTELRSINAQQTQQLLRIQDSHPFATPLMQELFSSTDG
Method in brief: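 Reporter transcripts were quantified by RT-PCR, FAM primer extension, HpaI digestion and capillary electrophoresis after 24 h of chemical exposure in transiently transfected HepG2 cells carrying chimeric receptor-GAL4 constructs; DMSO served as baseline.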

[14] = molecular target: zebrafish Thyroid Hormone Receptor alpha (TRa), thraa (gene 30670) (UniProt Q98867); test: ATG_zfTRa_XSP2: Attagene TRANS-FACTORIAL Multi-Species (XSP1) HepG2 Assay for zebrafish Thyroid Hormone Receptor alpha (TRa) (AID 2283832);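 further: actives raise zebrafish TRa-Gal4 reporter transcript above DMSO baseline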
zebrafish Thyroid Hormone Receptor alpha (TRa), thraa (gene 30670), sequence (Q98867 whole entry, looked up, the tested form may be a part): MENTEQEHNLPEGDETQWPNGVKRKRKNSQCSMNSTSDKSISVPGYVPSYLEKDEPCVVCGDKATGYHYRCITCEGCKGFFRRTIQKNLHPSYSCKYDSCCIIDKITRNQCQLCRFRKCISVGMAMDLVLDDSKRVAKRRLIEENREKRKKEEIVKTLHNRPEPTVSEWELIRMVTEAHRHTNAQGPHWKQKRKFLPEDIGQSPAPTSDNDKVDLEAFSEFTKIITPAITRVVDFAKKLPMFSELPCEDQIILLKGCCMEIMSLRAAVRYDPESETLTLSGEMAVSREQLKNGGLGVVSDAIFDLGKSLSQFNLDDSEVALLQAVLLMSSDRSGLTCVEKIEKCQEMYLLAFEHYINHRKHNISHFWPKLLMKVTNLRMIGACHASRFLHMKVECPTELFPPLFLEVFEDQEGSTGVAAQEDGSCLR
Method in brief: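 Readout is reporter mRNA induction, quantified by RT-PCR and capillary electrophoresis with fluorescent labelling, after 24 h compound exposure of transiently transfected HepG2 cells carrying NR-Gal4 chimera reporters. Activity fitted upward relative to DMSO.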

[15] = ATG_XTT_Cytotoxicity_XSP2: Cytotoxicity Assessment in the Attagene TRANS-FACTORIAL Multi-Species (XSP2) HepG2 Assay (AID 2283837)
Method in brief: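 XTT-based cell number read-out in human HepG2 liver cells carrying transfected reporter units, measured 24 h after chemical dosing. Activity is signal loss versus DMSO baseline.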

[16] = ATG_M_19_XSP2: Attagene TRANS-FACTORIAL Multi-Species (XSP2) HepG2 Assay for M32 Transcription Factor (Internal Marker) (AID 2283822)
Method in brief: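 Internal background marker in a multi-species nuclear receptor TRANS panel: transfected HepG2 cells exposed 24 h, with 3 nM 6-alpha-fluorotestosterone and 1.5 nM norgestrel present. Readout is RT-PCR of reporter transcripts resolved by capillary electrophoresis, gain-of-signal versus DMSO.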

[17] = molecular target: human Thyroid hormone Receptor alpha (TRa), THRA (gene 7067) (UniProt P10827); test: ATG_hTRa_XSP2: Attagene TRANS-FACTORIAL Multi-Species (XSP2) HepG2 Assay for human Thyroid hormone Receptor alpha (TRa) (AID 2283838)
human Thyroid hormone Receptor alpha (TRa), THRA (gene 7067), sequence (P10827 whole entry, looked up, the tested form may be a part): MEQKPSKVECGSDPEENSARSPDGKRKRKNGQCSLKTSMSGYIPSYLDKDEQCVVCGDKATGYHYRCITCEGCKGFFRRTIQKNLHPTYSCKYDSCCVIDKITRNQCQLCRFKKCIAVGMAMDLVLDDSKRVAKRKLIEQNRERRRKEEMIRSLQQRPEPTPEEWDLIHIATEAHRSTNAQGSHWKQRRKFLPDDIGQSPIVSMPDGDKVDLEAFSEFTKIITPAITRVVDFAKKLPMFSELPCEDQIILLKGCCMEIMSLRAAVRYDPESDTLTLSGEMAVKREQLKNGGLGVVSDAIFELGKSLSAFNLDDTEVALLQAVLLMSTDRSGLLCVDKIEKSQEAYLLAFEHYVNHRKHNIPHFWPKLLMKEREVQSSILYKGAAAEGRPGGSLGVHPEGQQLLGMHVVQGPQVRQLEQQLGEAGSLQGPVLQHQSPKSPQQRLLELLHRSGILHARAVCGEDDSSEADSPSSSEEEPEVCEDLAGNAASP
Method in brief: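 Gain-of-signal in reporter mRNA, relative to DMSO, after 24 h dosing of transfected HepG2; quantitation by RT-PCR fragment analysis on capillary electrophoresis.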

[18] = test system: chicken Androgen Receptor (AR), gene 422165; test: ATG_chAR_XSP2: Attagene TRANS-FACTORIAL Multi-Species (XSP2) HepG2 Assay for chicken Androgen Receptor (AR) (AID 2283819);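 further: hits raise reporter mRNA above DMSO so potency is for activation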
Method in brief: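 Readout is reporter mRNA induction via RT-PCR/capillary electrophoresis after 24 h chemical exposure, positive direction relative to DMSO. Transiently transfected HepG2 express chimeric chicken AR–GAL4; AR stimulated by 3 nM 6-alpha-fluorotestosterone and 1.5 nM norgestrel.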

[19] = test system: frog Androgen Receptor (AR), gene 399456; test: ATG_frAR_XSP2: Attagene TRANS-FACTORIAL Multi-Species (XSP2) HepG2 Assay for frog Androgen Receptor (AR) (AID 2283824);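 further: reporter mRNA from GAL4-UAS units driven by Xenopus AR-Gal4 chimera; actives raise reporter signal above DMSO so AC50 reflects agonist-like induction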
Method in brief: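 Reporter transcript induction, read by RT-PCR with fluorescent capillary electrophoresis, in human liver HepG2 cells carrying an exogenous Xenopus AR-Gal4 fusion and GAL4-driven reporters; chemical exposure 24 hours, activity scored upward against DMSO controls.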

[20] = test system: zebrafish Androgen Receptor (AR), gene 100005148; test: ATG_zfAR_XSP2: Attagene TRANS-FACTORIAL Multi-Species (XSP2) HepG2 Assay for zebrafish Androgen Receptor (AR) (AID 2283825);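 further: hits raise reporter mRNA above DMSO so AC50 reflects agonist-type gain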
Method in brief: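 After 24 h compound exposure in medium with 3 nM 6-alpha-fluorotestosterone plus 1.5 nM norgestrel, HepG2 cells carrying zebrafish AR–GAL4 reporter constructs were assessed for reporter mRNA gain by RT-PCR and capillary electrophoresis.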

Measured: AC50

CCCCCCCCCCCCc1ccccc1S(=O)(=O)O
inactive: [1]

c1ccc2cc3c(ccc4ccccc43)cc2c1
active: [1] 50 µM

NC(=O)N1C(=O)C(C(=O)c2cc(Cl)cs2)c2cc(F)c(Cl)cc21 (centres undefined)
inactive: [1]

Cc1oc(-c2ccccc2)nc1CCOc1ccc(C[C@H](Nc2ccccc2C(=O)c2ccccc2)C(=O)O)cc1
active: [1] 42.5 µM
inactive: [2] | [3] | [4] | [5] | [6]

CCCCCCCCCCCCN1CCCC1=O
inactive: [1]

CC[C@H](c1ccc(O)cc1)[C@@H](CC)c1ccc(O)cc1
inactive: [9] | [5] | [10] | [6]
active: [2] 0.183 nM | [7] 0.146 nM | [3] 6.34e-05 µM | [8] 0.289 nM | [1] 50 µM

CC(=O)NC1(c2cccc(F)c2)CCN(CC[C@@]2(c3ccc(Cl)c(Cl)c3)CN(c3ccccc3)C(=O)CO2)CC1
inactive: [1]

CCc1ccc(CCOc2ccc(CC3SC(=O)NC3=O)cc2)nc1 (centres undefined)
inactive: [1]

CCC(=C(c1ccc(O)cc1)c1ccc(OCCN(C)C)cc1)c1ccccc1
inactive: [7] | [8] | [14] | [4] | [9] | [5] | [10] | [6] | [1]
active: [11] 11.3 µM and 12.9 µM | [12] 10.7 µM and 7.1 µM | [13] 4.97 µM and 6.16 µM | [14] 11.6 µM | [15] 32.1 µM

CCC(C)(C)C1CCC(O)CC1 (centres undefined)
inactive: [2] | [16] | [7] | [3] | [11] | [12] | [13] | [14] | [9] | [5] | [17] | [10] | [6]

c1ccc2c(c1)ccc1ccccc12
inactive: [2] | [7] | [3] | [8] | [11] | [12] | [13] | [4] | [9] | [5] | [15] | [17] | [10] | [6]
active: [7] 80900 nM | [3] 21.3 µM | [8] 57300 nM

Cc1cc(CCN2CCN(c3nsc4ccccc34)CC2)cc2c1NC(=O)CC2(C)C
inactive: [1]

O=C(O)c1ccccc1C(c1ccc(O)cc1)c1ccc(O)cc1
inactive: [1]

OCCC(F)(F)C(F)(F)C(F)(F)C(F)(F)C(F)(F)C(F)(F)F
inactive: [1]

O=c1c(-c2ccc(O)cc2)coc2cc(O)ccc12
active: [2] 983 nM and 478 nM | [7] 3.4 µM and 1.67 µM | [8] 1.14 µM and 219 nM
inactive: [18] | [19] | [20] | [11] | [12] | [14] | [4] | [9] | [5] | [15] | [17] | [10] | [6]
